# Screens deposited in PubChem BioAssay by The Scripps Research Institute Molecular Screening Center.
# Rows were chosen to be rich in hits. Some 3.5% of all compounds tested hit in one or more screens of this group.
# MITF inh: blocks human microphthalmia-associated transcription factor; O75030; AlphaScreen MITF homodimerization, bead proximity signal; inhibition, % at 2.6 µM; 650,000 compounds, 0.91% hits; in the data active = inhibition above about 50%;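 also: 0% = vehicle wells with protein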
# GPR151 activ: activators of human GPR151; activation, % at 11.2 µM; 650,000 compounds, 1% hits; Q8TDV0; AID 1508602; PathHunter beta-arrestin GPR151 cells, luminescence; in the data active = activation above about 4.9%;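 also: 0% = median of compound wells and 100% = cells with positive control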
# Target sequence (Q8TDV0 whole entry, looked up): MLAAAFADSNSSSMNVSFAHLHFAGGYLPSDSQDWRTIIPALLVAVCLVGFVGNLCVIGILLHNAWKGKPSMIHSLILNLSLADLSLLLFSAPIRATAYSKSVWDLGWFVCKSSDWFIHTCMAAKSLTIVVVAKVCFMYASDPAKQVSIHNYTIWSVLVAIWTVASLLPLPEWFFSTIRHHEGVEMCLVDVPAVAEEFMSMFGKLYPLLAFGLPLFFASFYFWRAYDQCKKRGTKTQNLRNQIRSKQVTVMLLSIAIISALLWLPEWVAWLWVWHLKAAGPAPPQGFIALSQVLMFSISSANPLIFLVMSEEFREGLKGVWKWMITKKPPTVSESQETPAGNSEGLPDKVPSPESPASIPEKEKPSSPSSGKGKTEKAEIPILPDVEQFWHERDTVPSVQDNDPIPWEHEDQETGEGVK
# TEAD-YAP inh: TEAD-YAP interaction inhibition; HEK-TIYL cells, TEAD-Gal4/YAP UAS-luciferase luminescence; inhibition, % at 9.12 µM; 640,000 compounds, 1.4% hits; AID 1259422; in the data active = inhibition above about 32%;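 also: 0% = median of test compound wells and 100% = reference inhibitor wells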
# FBW7 act: activators of human E3 ligase FBW7; AlphaScreen FBW7–phospho-cyclin E peptide binding, activator screen; Q969H0; normalized activity (activation), % at 26.1 µM; 650,000 compounds, 0.13% hits; in the data active = normalized activity above about 1.9%;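 also: purified mutant Fbw7 with reduced substrate affinity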
# GPR151 conf act: confirmation of human GPR151 activators; shares compounds with GPR151 activ; GPR151 PathHunter beta-arrestin cells, luminescence, 90 min; % of EA-reagent control over plate median; activation, % at 11.2 µM; 6,700 tested, under 10 active; AID 1508609;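 active = mean percent activation across replicates above the confirmation screen cutoff of 4.91%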
# GPR119 ag: counter-screen for GPR151 activators: effect on human GPR119. AID 1508611. GPR119 PathHunter beta-arrestin cells, luminescence, 90 min; 0 = compound-well median, 100 = enzyme-acceptor control. activation, % at 11.2 µM. 6,700 compounds, 0.3% hits. shares compounds with GPR151 activ;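 active = mean percent activation in the counterscreen above 29.09%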;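 also: counterscreen on off-target GPR119 to flag nonselective hits from the GPR151 activator screen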
# The depositor's hits bear a star; / = no result shown.
SMILES,MITF inh,GPR151 activ,TEAD-YAP inh,FBW7 act,GPR151 conf act,GPR119 ag
CCOC(=O)C1=C(C)N=c2s/c(=C/c3ccc(-c4ccc(Br)cc4)o3)c(=O)n2C1c1ccc(N(C)C)cc1 (stereo not drawn),-8,5.5*,6,0,0,-3
c1ccc2c(c1)CCN(CCCNc1nc3ccccc3n3nnnc13)C2,1,6.7*,-9,0,0,-7
O=C(c1ccco1)N1CCN(C(=O)c2ccco2)CC1,-2,0,-4,0,/,/
CN1C(=O)C2ON(c3ccc(Cl)cc3)C(c3ccccc3)C2C1=O (stereo not drawn),6,-1,11,0,/,/
O=C(Nc1ccccc1C(=O)Nc1cccc2ccccc12)c1cccs1,6,2,6,0,/,/
COCCCNc1nc2nonc2nc1N1CCN2CCCC2C1 (stereo not drawn),-8,0,1,0,/,/
Cc1ccn2c(C(=O)Nc3ccc(Cl)cc3)c(C)nc2c1,15,5.5*,-7,0,1,3
CC(C)N(C(=O)Cn1c(SCC(=O)N2CCCCCC2)nc2ccccc21)C(C)C,-5,1,12,0,/,/
COc1cc(Cl)c(S(=O)(=O)NCc2cccs2)cc1Cl,8,-1,4,0,/,/
N#Cc1ccc(/C=C2\SC(=S)N(CC(=O)O)C2=O)cc1,2,-1,1,0,/,/
CC(=O)Oc1ccc(/C=C2\N=C(c3cccc(C)c3)OC2=O)cc1OC(C)=O,0,7.6*,2,0,2,1
Fc1ccc(-c2cc3nc4c(c(N5CCOCC5)n3n2)CCC4)cc1,6,1,5,0,/,/
O=C(NCCC1=CCCCC1)c1cc(S(=O)(=O)NCCc2ccccc2)ccc1F,-8,9.7*,9,0,0,8
Cc1cc(F)ccc1S(=O)(=O)Nc1cc2c(C(=O)O)c(C)oc2c2ccccc12,1,6.4*,3,0,0,-1
COc1cc(/C=C2\SC(=Nc3ccccc3)NC2=O)ccc1O,13,-1,2,0,/,/
CC(=O)COc1cc(OCC(C)=O)c2c3c(c(=O)oc2c1)CCC3,-1,0,10,0,/,/
CCOC(=O)N1CCc2c(sc(NC(=O)CC)c2-c2nc3ccccc3s2)C1,19,-1,10,0,/,/
COc1cc(/C=C2\C(=O)ON=C2c2ccccc2)cc(OC)c1OC,13,0,-7,0,/,/
COc1cc(/C=C2/SC(=Nc3ccccc3C)NC2=O)cc([N+](=O)[O-])c1O,6,0,-17,-1,/,/
C#CCn1c(=NC(=O)C2CC2)sc2cc(S(C)(=O)=O)ccc21,-13,6.5*,3,1,-1,1
CC1(CCc2ccccc2)OC(=O)N(Cc2ccccc2)C1(C)O (stereo not drawn),6,1,9,0,/,/
CCOC(=O)c1ccc(NC(=O)CSc2ccc(Br)cc2)cc1,-2,7.9*,3,0,0,-4
O=C(Cc1ccccc1[N+](=O)[O-])NNC(=O)Nc1ccc2c(c1)OCO2,-3,5.1*,-12,0,1,-2
O=C(/C=C/c1ccc(F)cc1)Nc1ccc(N2CCOCC2)cc1,16,5,2,0,/,/
O=C1N(C2Cc3ccccc3C2)C[C@@H]2C[C@@H](c3cccc(-n4cccn4)c3)N3CCC[C@@]123,-6,6.3*,1,0,1,1
SMILES,MITF inh,GPR151 activ,TEAD-YAP inh,FBW7 act,GPR151 conf act,GPR119 ag
Cc1ccc(-c2csc(/C(C#N)=C/c3ccc(Cl)cc3)n2)c(C)c1,-2,-1,4,0,/,/
Cc1n[nH]c(C)c1CCC(=O)N/N=C\c1ccc(C(C)(C)C)cc1,-12,-1,-21,0,/,/
CC(C)C(=O)NC(C)c1nnc2n1CCN(Cc1ccco1)CC2 (stereo not drawn),-24,12*,-7,0,0,9
COC(=O)c1ccccc1NC(=O)CN(c1cc(OC)ccc1OC)S(C)(=O)=O,-6,5.6*,-7,0,0,8
O=C(NC(=S)NCc1ccco1)c1cc([N+](=O)[O-])ccc1N1CCOCC1,3,7.4*,3,0,0,-2
CCOC(=O)c1cc(N2C(=O)C3C4C=CC(CC4)C3C2=O)ccc1Cl (stereo not drawn),4,10*,8,0,0,7
Cc1cc(NCCN2CCOCC2)nc(-c2cccc(N)c2)n1,8,1,2,0,/,/
CS(=O)(=O)N1CCC(Oc2cccc(C(=O)NCCCOc3cccnc3)c2)CC1,0,5.0*,6,0,0,5
CS(=O)(=O)c1cnc2ncnn2c1C1CCN(C(=O)C2CCCC2)CC1,18,0,5,1,/,/
CC1=C(C(=O)OC(C)C)C(c2ccc([N+](=O)[O-])cc2)C2=C(CCCC2=O)N1 (stereo not drawn),13,0,-8,0,/,/
O=C(Nc1ccc2c(c1)OCO2)c1cc(-c2ccccc2F)no1,12,5.2*,-26,0,0,5
CCOC(=O)C(CC1=CNC2C=CC=CC12)NC(=O)CN1C(=O)c2ccccc2C1=O (stereo not drawn),-6,7.7*,-6,0,0,11
CC(=O)Oc1ccc(/C=C/c2ccc3cccc(OC(C)=O)c3n2)cc1[N+](=O)[O-],21,-7,-7,0,/,/
CC(C)(C)CC(C)(C)c1ccc(OC(=O)/C=C/c2cccc([N+](=O)[O-])c2)cc1,13,1,-4,0,/,/
Cc1oc(C(=O)O)cc1CSCc1ccoc1C(=O)O,3,6.1*,0,0,1,-2
CCN1CNC(=S)N(c2ccc(F)c(Cl)c2)C1,7,6.0*,1,0,0,-7
Cc1ccccc1CN1CCC(CN)CC1,-4,0,11,0,/,/
Cc1cc(NC(=O)NC(=O)c2ccc(Cl)c(Cl)c2)n[nH]1,-5,6.6*,-8,0,1,12
CCN1C(=O)Cc2ccccc21,-1,6.7*,5,0,-1,-13
Cc1ccc(SC2CC(=O)N(c3ccccc3)C2=O)cc1 (stereo not drawn),5,5.0*,1,0,-1,-12
CC(=O)N/C(=C/c1ccccc1)C(=O)NCCc1cccc2ccccc12,10,0,-3,0,/,/
COc1ccc(CN2CCN(Cc3ccc4c(c3)OCO4)CC2)cc1C,38,1,3,0,/,/
